In the assay the test system is VDR:RXRa (NR concentration 270 nM, RXRa partner concentration 90 nM). Kind of assay: PBM binding z-score (relative to random genomic background probes); higher = stronger binding; sequences stand for … in GC…GCGATTGACAGCGTAGAATGAAGG
The protocol:
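Protein-binding microarray (Agilent 4x180K custom design, double-stranded 60-nt probes: 5' GC cap, 34-nt variable region, 24-nt constant primer region; full probe sequence given). Purified or IVT nuclear receptor:RXRα heterodimers (3:1 NR:RXRα, mostly 270:90 nM) or homodimers were incubated for 1 h in PBS with 2% milk and no ligand, then detected with Alexa488 antibodies. Fluorescence from o1-orientation probes (~5 replicates averaged) was converted to z-scores against 500 random hg19 background probes. Variable regions are seed direct-repeat (DR0–DR5) sites, all their single-nucleotide variants and half-site ablations.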
TCGAGTAGGATAGTCGGGGCATTCAGCCAACATA: the PBM binding z-score is -0.319.

The sequence CAAACTAGGTCACAGATGTCAAAGTCCGTGCGTA registered a PBM binding z-score of 4.5.

With CGAACTAGGTAATCCAGGACAGTGAATACATTGA, the PBM binding z-score amounted to 0.209.

CCTACTGGGCCACGAAATGTCATTGATTCAGTGA: the PBM binding z-score is -0.452.

On to CCGTCTGGGGCAAAGGTTACCATACTCAGTACGA, for which the PBM binding z-score came out at 1.55.

The sequence ACTAGCAGGCCATGGGTCACTCAAGATTAGTCCG displayed a PBM binding z-score of 0.6.

AATACAGGGTCATCGTAGGCCAGCGTACGCACAG had a PBM binding z-score of 5.21.

Turning to ATATGTAAGTTAGCTGGGGTCATTCAGACTAGGC, the PBM binding z-score amounted to 5.25.

TAGCCTAGGTCAGACCGGGCCAGTATACGCTATA: the PBM binding z-score turned out to be 0.854.

For the sequence CGAACTAGGTCATCCAGCACAGTGAATACATTGA, the PBM binding z-score came to 2.34.

ATCTCTAGGTAAAAGCTCAGTGAATCCCGAGGAT registered a PBM binding z-score of -0.227.

In turn, GGACCGAGGGCAAAGTTGATAGCATCTGTCGACG showed a PBM binding z-score of 0.837.

The sequence TCTGCTAGGTCACCGATGGTCAGCTAATCTGCTA returned a PBM binding z-score of 2.17.

Consider CCTTACGGGTCAAGATTATAGCACGGGTGGTACG, for which the PBM binding z-score was 2.9.

Sequence GCTTGTATATCAAGGTTAAGAAAGACTAAGCTAA registered a PBM binding z-score of 0.325.

Regarding GAAGACAGGTGAAACGCAGGTAACTCAGGGTGGC, the PBM binding z-score was -0.438.

For TCAAGTAGGTTAGGGGCATTCAGAATGGCGTCGA, the PBM binding z-score came out at 1.05.

Consider AGAATAAGGTTATACGTAGATCAGGGAAGAAAGT, for which the PBM binding z-score came to 1.04.

Regarding ATACCAAGGTGATCCTGAGGTCGTTGATACTAAC, the PBM binding z-score came out at 3.42.

On to CTTCAAAGTTCAACTAAGGTAACGTAAAGCACGC, for which the PBM binding z-score is 4.63.

TCAGACAGGTGACGGTAACTCAGGTACGCAGTCG: the PBM binding z-score stood at 0.324.

Regarding CCTCGGAGGACAATAGGAGGTCAGAGCTGCCAGA, the PBM binding z-score came to 1.51.

Turning to TGAATGAGGTCATAAGATCAGGGAACGTTGCAAA, the PBM binding z-score came out at 4.71.

With CAAACTAGGTCACGAAAGCTCAAAGTCGAATGAC, the PBM binding z-score turned out to be 2.37.

With CCTCAGAGGACAGAAGGTCAGAGCTGTCCGCTTT, the PBM binding z-score was 1.07.

Regarding ATATGTAGGTTAGCTGGTGTCATTCAGACTAGGC, the PBM binding z-score came out at 1.4.

ACTATTAGTTGACTTAGGGCAACCGGTACGACGC came in with a PBM binding z-score of 1.16.

CCTGCTAGGTCAGTGGTCAGCTAAAGCAGCTCGC registered a PBM binding z-score of -0.183.

In turn, CCTCGGCGGACAGAAGGTCAGAGCTGTCCGCTTT registered a PBM binding z-score of 0.473.

Regarding ACTCGGAGGACAAAGATCAGAGCTACGCCAGTGA, the PBM binding z-score was -0.289.

With CGTGCAAGGTCAGCAGGTCAGTGAAAGCGACGTG, the PBM binding z-score stood at 4.25.

As for ATCTCTAGGTAGAGATAGTTCAGTGAATGCAAAT, the PBM binding z-score amounted to 0.159.

CGTCCAAGGTCTATGCTAGGTCAGTGAAAGCATT registered a PBM binding z-score of 0.278.

CCTTACGGGTCACTGACAGGTTATAGAATTTGGA came in with a PBM binding z-score of 3.69.

For the sequence CCGACTGGCGCAAGGTTACCATAACGCACAGCCA, the PBM binding z-score was determined as 0.151.

For CCTTCCGGGTCACTCCAGGTTATAGCATCGGAGT, the PBM binding z-score is 4.21.

CCTTACGGGTCACTGACAGGTTATTGCATTTGGA displayed a PBM binding z-score of 3.93.

AGAATGAGGGTAAGATCAGGGAAACAGAATACAT showed a PBM binding z-score of -0.0914.

The sequence CAAACTAGGTCAAGAGTTCAAAGTCCGCTTCCCG came in with a PBM binding z-score of 6.21.

Sequence TCTTGTAGATCAAAGGTTCAGAAAGCCGAAGCCT had a PBM binding z-score of 1.47.

For the origin of these results see the supplement of paper PMC6555819.
